Where “and” joins values, the source holds several entries; their conditions need not be identical. Equal entries are not always repeated. Records with an inconclusive call do not appear. Where a call stands in place of a potency, no number is given. Calls of active or inactive are those of the source. Calls come from the whole dose curve; as a rule, active = well fitted curve in the direction sought with a large enough effect in the repeat runs; inconclusive = weak or mixed curves; inactive = no such curve, though single readings can be large; an effect the other way counts as inactive or inconclusive. Starred links: 1 amine or outer side, 2 acyl side, 3 side chain; linkers in the order of their positions; H or OH if unused. Positions of bridges follow the written chain, without caps; N, C: chain ends. Non-standard residues stand in square brackets, D forms with d. Residues, ends and D or L forms follow the SMILES beside them. Chains are numbered I, II in the order given. Actinocin(9to1) = Cc1c2oc3c(C)ccc(C(=O)[*:1])c3nc-2c(C(=O)[*:2])c(N)c1=O; NMeV = CN[C@H](C(=O)O)C(C)C; Sar = CNCC(=O)O

A short description of the first experiment: qHTS assay to identify small molecule agonists of the estrogen related receptor (ERR) signaling pathway (AID 1224820). As to conditions: ERR reporter cell line, luciferase agonist mode; series mostly up to 46.1 µM. Summed up:
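Quantitative HTS of the LOPAC library used NTP ERR reporter cells treated 18 h at 37 C. Signal is luminescence after One-Glo addition and a 30 min room-temperature incubation.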
In general terms: Quantitative high-throughput screening tests each substance at several concentrations.
For the compound `CCN(CC)C(=S)SSC(=S)N(CC)CC`, the result was inactive.
The same measure, in the same setting: for `COC(=O)[C@H]1[C@H]2C[C@@H]3c4[nH]c5cc(OC)ccc5c4CCN3C[C@H]2C[C@@H](OC(=O)c2cc(OC)c(OC)c(OC)c2)[C@@H]1OC` the value was “inactive”.
In the case of `[Cl][In]([Cl])[Cl]`, the call was inactive.

The nature of a further experiment: qHTS assay to identify small molecule antagonists of the estrogen related receptor signaling pathway with the pleiotropic PPARgamma coactivator (PGC) cell viability counter screen (AID 1224822; note: potency is the fitted concentration of half-maximal effect). As to conditions: ERR/PGC reporter cell line viability counter screen; series mostly up to 46.1 µM. A digest of the protocol: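 Cells: PGC/ERR, 2,000/well, 1536-well format. Pre-incubation 6 h, 37 C/5% CO2. Compound exposure 17.5 h, 37 C. Detection: CellTiter-Fluor, 30 min, fluorescence.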
Consider `CCN(CC)C(=S)SSC(=S)N(CC)CC`, for which the Potency was 386 nM (active) and 220 nM (active).
In the case of `NC(=Nc1ccccc1)Nc1ccccc1`, the Potency result is “inactive”.
The same measure, in the same setting: with `[Cl][In]([Cl])[Cl]` the entry was “inactive”.

Another experiment is described as follows: qHTS assay to identify small molecule antagonists of the estrogen related receptor (ERR) signaling pathway from Tox21 library - cell viability counter screen (AID 1224834). Note: nearly all actives have a fitted effect of over 30% in size. Note: potency is the fitted concentration of half-maximal effect. As to conditions: ERR reporter cells viability, CellTiter-Fluor, 17.5 h; series mostly up to 92.4 µM. A digest of the protocol: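 Fluorescence from CellTiter-Fluor gives the viability read-out, taken 30 min after reagent addition. Before that, ERR cells seeded 6 h earlier were incubated with compounds for 17.5 h at 37 C.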
In the case of `COc1ccc(CCN(C)CCCC(C#N)(c2ccc(OC)c(OC)c2)C(C)C)cc1OC` (stereo unspecified), the Potency is 54.4 µM (active).
With `CC1COC(=O)O1` (stereo unspecified), the Potency result is “inactive”.
Same read-out and setting: for `CCOc1ccccc1C(N)=O` the value was “inactive”; for `O=Nc1ccc(Nc2ccccc2)cc1`, 19.4 µM (active) and 24.3 µM (active).
On the same count and under the same terms, for `Oc1ccc(Cl)cc1Cc1cc(Cl)ccc1O` the value was 44.1 µM (active) and 61.1 µM (active) and 29.8 µM (active); for `Clc1ccc2c(c1)C(N1CCNCC1)=Nc1ccccc1O2`, “inactive”.
Turning to `CC(=O)CC(C)=O`, the Potency result was “inactive”.
Take `CCN(CC)C(=S)SSC(=S)N(CC)CC`: the Potency is 243 nM (active) and 88.4 nM (active) and 335 nM (active).
For `CC(C)(C)NC(=O)[C@@H]1CN(Cc2cccnc2)CCN1C[C@@H](O)C[C@@H](Cc1ccccc1)C(=O)N[C@H]1c2ccccc2C[C@H]1O`, the Potency entry was “inactive”.
Turning to `CC[C@H]1CN2CCc3cc(OC)c(OC)cc3[C@@H]2C[C@@H]1C[C@H]1NCCc2cc(OC)c(OC)cc21`, the Potency is 15.4 nM (active) and 84.1 nM (active).
Same read-out and setting: with `CCC(C)(C)C(=O)O[C@H]1C[C@@H](C)C=C2C=C[C@H](C)[C@H](CC[C@@H]3C[C@@H](O)CC(=O)O3)[C@H]21` the entry was “inactive”; with `CC[C@]1(O)C[C@@H]2CN(CCc3c([nH]c4ccccc34)[C@@](C(=O)OC)(c3cc4c(cc3OC)N(C)[C@H]3[C@@](O)(C(=O)OC)[C@H](OC(C)=O)[C@]5(CC)C=CCN6CC[C@]43[C@@H]65)C2)C1`, 0.841 µM (active); with `CCCCCCCCCCCC[N+](C)(C)C`, 48.4 µM (active).
With `Cc1c2oc3c(C)ccc(C(=O)N[C@@H]4C(=O)N[C@H](C(C)C)C(=O)N5CCC[C@H]5C(=O)N(C)CC(=O)N(C)[C@@H](C(C)C)C(=O)O[C@@H]4C)c3nc-2c(C(=O)N[C@@H]2C(=O)N[C@H](C(C)C)C(=O)N3CCC[C@H]3C(=O)N(C)CC(=O)N(C)[C@@H](C(C)C)C(=O)O[C@@H]2C)c(N)c1=O` (I: T[dV]P[Sar][NMeV] / II: T[dV]P[Sar][NMeV]; ester I:1-I:C, II:1-II:C; linker I:N-II:N via Actinocin(9to1)), the Potency was 7.48 µM (active) and 188 nM (active).
Same read-out and setting: with `O=C(Cl)c1cccc(C(=O)Cl)c1` the entry was “inactive”; with `CC(=O)C1=C(C)[C@@H]2C[C@@]3(C1)[C@H](C)CC[C@H]3C2(C)C`, “inactive”; with `BrC1CCC(Br)C(Br)CCC(Br)C(Br)CCC1Br` (stereo unspecified), 48.4 µM (active).
Same read-out and setting: with `OCCN1CCNCC1` the entry was “inactive”; with `O`, “inactive”.
On the same count and under the same terms, for `CCC(=O)/C=C/C1C(C)=CCCC1(C)C` (stereo unspecified) the value was “inactive”; for `CC(C)(C)c1cc(C(C)(C)C)c(O)c(C(C)(C)C)c1`, “inactive”; for `NC(=Nc1ccccc1)Nc1ccccc1`, “inactive”.
As for `C=CC(=O)OCCCCCCOC(=O)C=C`, the Potency is 54.5 µM (active).
Regarding `O=S(=O)(O)c1ccc2nc(-c3ccccc3)[nH]c2c1`, the Potency result was “inactive”.
Take `COC(=O)[C@H]1[C@H]2C[C@@H]3c4[nH]c5cc(OC)ccc5c4CCN3C[C@H]2C[C@@H](OC(=O)c2cc(OC)c(OC)c(OC)c2)[C@@H]1OC`: the Potency was 22.3 µM (active).
On the same count and under the same terms, for `[Cl][In]([Cl])[Cl]` the value was “inactive”; for `CCn1c2ccccc2c2cc(N)ccc21`, “inactive”; for `Oc1c(Cl)cc(Cl)c(Cl)c1Cc1c(O)c(Cl)cc(Cl)c1Cl`, 13.6 µM (active) and 13.7 µM (active) and 8.41 µM (active).
In the case of `Cc1cc(C(C)(C)C)c(O)c(C(C)(C)C)c1`, the Potency entry is “inactive”.
The same measure, in the same setting: with `CC(=O)O[C@]1(C(C)=O)CC[C@H]2[C@@H]3C[C@H](C)C4=CC(=O)CC[C@]4(C)[C@H]3CC[C@@]21C` the figure was 61.1 µM (active); with `CCCCCC(=O)O[C@]1(C(C)=O)CC[C@H]2[C@@H]3CCC4=CC(=O)CC[C@]4(C)[C@H]3CC[C@@]21C`, 48.2 µM (active) and 29.8 µM (active); with `CCCN[C@H]1CCc2nc(N)sc2C1`, “inactive”.
On the same count and under the same terms, with `Cc1cc(C2(c3cc(C)c(O)cc3C)OS(=O)(=O)c3ccccc32)c(C)cc1O` the figure was 21.7 µM (active) and 24.3 µM (active); with `CC(COc1ccccc1)N(CCCl)Cc1ccccc1` (stereo unspecified), “inactive”; with `C=C(C)C(=O)O`, “inactive”.

Values taken from PubChem BioAssay (Tox21).
